Results filed as inconclusive are left out. Values without a mark were called inactive. Activity calls are given as the source filed them. Calls come from the whole dose curve; as a rule, active = well fitted inhibition curve with a large enough effect; inconclusive = small, poorly fitted or top-dose-only effect; inactive = flat fitted curve, though single readings scatter.
Biological target: Voltage-gated inwardly rectifying potassium channel KCNH2 (Homo sapiens) (UniProt Q12809)
Assay: qHTS Assay for Small Molecule Inhibitors of the Human hERG Channel Activity (AID 588834);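 note: lower thallium flux fluorescence means stronger hERG block; nearly all actives have a fitted effect of over 50% in size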; for activity change, negative = inhibition: top concentration of the series differs between compounds
Conditions: U2OS BacMam hERG, FluxOR thallium flux fluorescence; series mostly up to 46.1 µM; activity change, negative = inhibition: at the top concentration
Method in brief: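 hERG-BacMam U2OS, 2000 cells/well; 0.7X FluxOR loading 1 hr RT dark; cpd ~10 min 37 °C; stim buffer; FDSS fluorescence 2 min @ 1 s; AC50 Hill fit.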
% is set by controls: 0 for no effect and ±100 for the full control effect; potency is the fitted concentration of half-maximal effect.

Voltage-gated inwardly rectifying potassium channel KCNH2 (Homo sapiens), sequence (Q12809 whole entry, looked up): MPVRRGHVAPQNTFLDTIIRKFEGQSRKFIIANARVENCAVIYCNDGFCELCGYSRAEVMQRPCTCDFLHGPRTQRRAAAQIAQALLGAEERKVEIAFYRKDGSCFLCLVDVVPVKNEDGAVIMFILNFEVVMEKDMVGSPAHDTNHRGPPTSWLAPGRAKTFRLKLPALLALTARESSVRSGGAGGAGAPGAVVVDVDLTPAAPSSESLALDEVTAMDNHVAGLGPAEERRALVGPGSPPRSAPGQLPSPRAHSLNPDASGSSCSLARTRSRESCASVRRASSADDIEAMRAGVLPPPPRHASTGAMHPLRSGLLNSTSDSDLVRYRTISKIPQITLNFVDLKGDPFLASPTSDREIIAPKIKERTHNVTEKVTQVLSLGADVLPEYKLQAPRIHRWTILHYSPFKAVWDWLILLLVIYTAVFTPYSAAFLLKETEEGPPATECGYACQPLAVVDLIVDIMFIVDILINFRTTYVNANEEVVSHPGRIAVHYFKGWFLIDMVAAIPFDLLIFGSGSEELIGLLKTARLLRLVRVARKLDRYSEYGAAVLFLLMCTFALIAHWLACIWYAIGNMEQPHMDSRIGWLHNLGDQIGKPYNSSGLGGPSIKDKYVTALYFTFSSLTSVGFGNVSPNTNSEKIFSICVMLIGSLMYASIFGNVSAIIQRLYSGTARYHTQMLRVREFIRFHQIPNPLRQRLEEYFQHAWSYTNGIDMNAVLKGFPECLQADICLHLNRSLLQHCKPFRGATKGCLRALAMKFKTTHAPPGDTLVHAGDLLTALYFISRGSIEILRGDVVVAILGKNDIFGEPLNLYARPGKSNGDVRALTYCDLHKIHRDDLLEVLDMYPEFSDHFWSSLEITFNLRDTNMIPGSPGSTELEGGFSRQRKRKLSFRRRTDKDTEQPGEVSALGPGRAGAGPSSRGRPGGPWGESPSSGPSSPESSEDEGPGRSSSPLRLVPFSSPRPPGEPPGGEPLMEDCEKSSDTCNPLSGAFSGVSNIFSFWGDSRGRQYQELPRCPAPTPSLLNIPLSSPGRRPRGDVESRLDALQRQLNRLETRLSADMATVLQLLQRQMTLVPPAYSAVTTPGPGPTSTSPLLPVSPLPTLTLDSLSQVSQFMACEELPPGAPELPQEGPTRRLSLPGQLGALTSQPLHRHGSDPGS

First: NCCCP(=O)(O)O
Second: COc1ccc2[nH]cc(CCN)c2c1
The “activity change, negative = inhibition” value of the first is higher: 8.66% for the first, 0.471% for the second.

Going from CC1(C(=O)O)C2CCC(O2)C1(C)C(=O)O (stereo not drawn) to CCN(CC)C(=O)N[C@H]1C[C@@H]2c3cccc4[nH]cc(c34)C[C@H]2N(C)C1, the “activity change, negative = inhibition” value falls from 1.78% to -5.04%.

Going from CN(C)[C@H](Cc1ccccc1)c1ccccc1 to CC(Cc1ccc(OCC(=O)O)cc1)NCC(O)c1cccc(Cl)c1 (stereo not drawn), the “activity change, negative = inhibition” value falls from 3.69% to -23.7%.

Going from Cc1ccccc1-n1c(CF)nc2ccc(N)cc2c1=O to O=[N+]([O-])c1ccc2nc(N3CCNCC3)ccc2c1, the “activity change, negative = inhibition” value falls from 8.42% to -53.1%.

Compared with CCCCC[C@@H](O)C1C(=O)OC(C)[C@H](O)/C=C/C=C/C=C/C=C/C=C(\C)C(O)C(O)C(O)C[C@H](O)C[C@H](O)C[C@H](O)C[C@H](O)C[C@@H]1O (stereo partly drawn), C[N+](C)(C)CC#CCOC(=O)Nc1cccc(Cl)c1 is lower in “activity change, negative = inhibition” value: 18.6% for the first, -1.65% for the second.

Going from CC(N)Cc1c[nH]c2ccc(O)cc12 (stereo not drawn) to CO[C@H]1CC=C2CCN3CCC4=C(CC(=O)OC4)[C@]23C1, the “activity change, negative = inhibition” value rises from 15.1% to 20.6%.

Going from CCNCC(O)c1cccc(O)c1 (stereo not drawn) to O=c1ccc2cc(O[C@@H]3O[C@H](CO)[C@@H](O)[C@H](O)[C@H]3O)c(O)cc2o1, the “activity change, negative = inhibition” value falls from -7.21% [at 20.6 µM] to -9.33% [at 20.6 µM].

CN1CC[C@@]2(C)c3cc(O)ccc3N(C)C12 (stereo partly drawn) was tested, and the Potency was 35.5 µM (active).
O=S1(=O)N(CCN2CC=C(c3c[nH]c4cc(F)ccc34)CC2)c2cccc3c2N1CCC3 was tested, and the Potency was 7.08 µM (active).
Oc1ccc2c3c1O[C@H]1c4[nH]c5ccccc5c4C[C@@]4(O)C(C2)N(CC2CC2)CCC314 (stereo partly drawn) was tested, and the Potency was 0.794 µM (active).
In the case of Nc1ccc(CCN2CCN(c3cccc(C(F)(F)F)c3)CC2)cc1, the Potency is reported as 2.24 µM (active).

From PubChem BioAssay (NCATS)
